# PubChem BioAssay
# The source made the active and inactive calls.
# Tests used:
# [1] = test system: PRMT1 (protein arginine N-methyltransferase 1); test: PRMT1 binders on small-molecule microarrays, primary screen, biochemical, small-molecule microarray, 635 nm fluorescence (AID 1088); conditions: small-molecule microarray binding, higher = more signal;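 further: binding of Prmt1 protein to compounds spotted on small-molecule microarray slides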
# [2] = yeast growth modulation, basal conditions, primary screen, YJM789 clinical isolate, OD600, 24 h (AID 1089);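 further: growth of clinical yeast isolate S. cerevisiae YJM 789 seeded 1000 cells per well; test concentration not given here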; conditions: S. cerevisiae YJM789 growth, higher = more signal, called active from +8 up or from −8 down
# [3] = fission yeast growth modulation, primary screen, strain 972, OD600, 24 h, no modulator (AID 1090);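 further: basal condition with compound alone and no growth modifier present; test concentration not given here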; conditions: S. pombe 972 growth, higher = more signal, called active from +8 up or from −8 down
# [4] = S. cerevisiae growth modulation with rapamycin, primary screen, strain BY4716, OD600, 96 h (AID 1091); conditions: higher = more signal, called active from +8 up or from −8 down; further: test concentration not given here
# [5] = biological target: Torsin-1A-interacting protein 2 (Homo sapiens) (UniProt Q8NFQ8); test: LULL1 binders on small-molecule microarray, primary screen, cell lysate, human LULL1 lysate, 635/667 nm fluorescence (AID 1092); conditions: hLULL1 lysate binding, 635 nm fluorescence, higher = more signal;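 further: probe is lysate of COS7 cells overexpressing human LULL1; score merges per-feature 667 nm fluorescence with signal-to-noise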
# [6] = E. coli growth modulation, two-sided OD650, primary screen, E. coli filamentation project, strain DRC41, 24 h (AID 1093); conditions: OD650, 24 h, higher = more signal, called active from +8 up or from −8 down;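 further: MC1000 strain lacking acrAB efflux and sulA so SOS filamentation is blocked; test concentration not given here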
# [7] = small-molecule microarray binders of probe aLefty2, primary screen, biochemical, biotinylated probe, 635/667 nm fluorescence (AID 1094); conditions: higher = more signal;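 further: score merges spot fluorescence near 667 nm with spot signal-to-noise ratio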
# [8] = test system: Noggin (protein binding on small-molecule microarray); test: Noggin binders on small-molecule microarray, primary screen, biochemical, 635/667 nm fluorescence (AID 1095); conditions: 635 nm fluorescence, higher = more signal;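 further: score merges 667 nm feature fluorescence with signal to noise over triplicate slides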
# [9] = biological target: Neurogenic locus notch homolog protein 3 (Homo sapiens) (UniProt Q9UM47); test: NOTCH3 binders on small-molecule microarray, primary screen, biochemical, 635/667 nm fluorescence (AID 1096); conditions: NOTCH3 binding, 635 nm fluorescence, higher = more signal
# [10] = small-molecule microarray binders of probe aEGFR, primary screen, biochemical, biotinylated probe, 635/667 nm fluorescence (AID 1097); conditions: higher = more signal;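 further: probe is a biotinylated anti-EGFR antibody binding compounds printed on slides; score combines fluorescence near 667 nm and signal to noise of each spot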
# Neurogenic locus notch homolog protein 3 (Homo sapiens), sequence (Q9UM47 whole entry, looked up): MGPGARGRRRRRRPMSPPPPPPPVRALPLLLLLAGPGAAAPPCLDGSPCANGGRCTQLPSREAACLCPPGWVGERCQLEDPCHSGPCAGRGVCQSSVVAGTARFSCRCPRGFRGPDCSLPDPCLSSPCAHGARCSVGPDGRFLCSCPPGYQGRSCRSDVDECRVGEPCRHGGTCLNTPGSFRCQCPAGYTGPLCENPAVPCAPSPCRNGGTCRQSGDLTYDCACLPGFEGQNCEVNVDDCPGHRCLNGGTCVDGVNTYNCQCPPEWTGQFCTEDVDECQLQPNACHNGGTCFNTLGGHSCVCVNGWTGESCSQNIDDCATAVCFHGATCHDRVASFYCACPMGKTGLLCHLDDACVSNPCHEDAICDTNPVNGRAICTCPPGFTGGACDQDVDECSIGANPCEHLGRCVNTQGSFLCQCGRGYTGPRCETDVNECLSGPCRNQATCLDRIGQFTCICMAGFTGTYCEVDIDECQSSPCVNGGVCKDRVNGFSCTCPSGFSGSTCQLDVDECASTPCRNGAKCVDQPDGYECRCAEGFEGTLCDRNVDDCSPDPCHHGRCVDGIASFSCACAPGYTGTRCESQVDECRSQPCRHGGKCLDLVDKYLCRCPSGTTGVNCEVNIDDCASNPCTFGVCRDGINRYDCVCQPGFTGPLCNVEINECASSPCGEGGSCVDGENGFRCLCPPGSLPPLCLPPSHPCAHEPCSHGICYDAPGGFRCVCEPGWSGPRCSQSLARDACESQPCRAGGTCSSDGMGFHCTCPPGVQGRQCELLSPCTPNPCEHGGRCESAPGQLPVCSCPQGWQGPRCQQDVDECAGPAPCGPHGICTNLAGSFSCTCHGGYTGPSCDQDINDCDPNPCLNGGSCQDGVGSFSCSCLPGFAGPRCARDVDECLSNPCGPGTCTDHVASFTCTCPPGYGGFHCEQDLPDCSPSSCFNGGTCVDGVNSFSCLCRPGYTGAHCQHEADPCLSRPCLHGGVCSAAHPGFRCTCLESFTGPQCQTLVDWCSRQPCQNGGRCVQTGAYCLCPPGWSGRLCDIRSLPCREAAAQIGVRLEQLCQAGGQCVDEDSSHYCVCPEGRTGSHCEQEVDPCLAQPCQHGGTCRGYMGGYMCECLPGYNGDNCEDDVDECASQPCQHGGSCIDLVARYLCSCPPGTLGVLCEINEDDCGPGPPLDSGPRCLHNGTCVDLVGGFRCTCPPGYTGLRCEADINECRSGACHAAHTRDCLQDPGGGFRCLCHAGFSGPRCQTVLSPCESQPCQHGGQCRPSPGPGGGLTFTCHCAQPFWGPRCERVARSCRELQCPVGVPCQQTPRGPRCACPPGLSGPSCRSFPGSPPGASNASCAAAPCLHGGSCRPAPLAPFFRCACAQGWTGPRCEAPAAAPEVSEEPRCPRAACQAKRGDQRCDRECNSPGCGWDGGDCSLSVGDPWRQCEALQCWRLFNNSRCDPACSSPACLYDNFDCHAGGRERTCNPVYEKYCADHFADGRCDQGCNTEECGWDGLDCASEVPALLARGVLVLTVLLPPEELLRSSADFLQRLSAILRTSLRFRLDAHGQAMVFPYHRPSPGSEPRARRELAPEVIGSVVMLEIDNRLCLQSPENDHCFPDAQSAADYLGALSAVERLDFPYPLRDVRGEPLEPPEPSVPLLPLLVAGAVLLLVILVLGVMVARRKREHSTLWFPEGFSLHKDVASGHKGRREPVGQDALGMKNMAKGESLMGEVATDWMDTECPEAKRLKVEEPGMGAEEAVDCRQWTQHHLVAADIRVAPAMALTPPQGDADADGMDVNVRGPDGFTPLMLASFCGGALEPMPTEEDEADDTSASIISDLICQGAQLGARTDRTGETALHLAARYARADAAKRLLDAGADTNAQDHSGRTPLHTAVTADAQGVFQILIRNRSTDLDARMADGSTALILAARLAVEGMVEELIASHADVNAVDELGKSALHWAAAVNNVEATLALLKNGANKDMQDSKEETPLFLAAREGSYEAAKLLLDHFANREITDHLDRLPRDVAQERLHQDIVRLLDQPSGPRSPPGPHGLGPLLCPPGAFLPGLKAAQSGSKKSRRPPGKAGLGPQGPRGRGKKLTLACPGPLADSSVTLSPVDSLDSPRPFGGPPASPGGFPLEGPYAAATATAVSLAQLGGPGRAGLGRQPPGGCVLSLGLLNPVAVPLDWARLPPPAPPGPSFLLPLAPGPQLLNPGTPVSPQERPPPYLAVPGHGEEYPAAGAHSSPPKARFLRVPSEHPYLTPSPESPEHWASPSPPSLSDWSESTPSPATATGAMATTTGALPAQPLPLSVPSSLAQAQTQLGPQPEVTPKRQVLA
# Torsin-1A-interacting protein 2 (Homo sapiens), sequence (Q8NFQ8 whole entry, looked up): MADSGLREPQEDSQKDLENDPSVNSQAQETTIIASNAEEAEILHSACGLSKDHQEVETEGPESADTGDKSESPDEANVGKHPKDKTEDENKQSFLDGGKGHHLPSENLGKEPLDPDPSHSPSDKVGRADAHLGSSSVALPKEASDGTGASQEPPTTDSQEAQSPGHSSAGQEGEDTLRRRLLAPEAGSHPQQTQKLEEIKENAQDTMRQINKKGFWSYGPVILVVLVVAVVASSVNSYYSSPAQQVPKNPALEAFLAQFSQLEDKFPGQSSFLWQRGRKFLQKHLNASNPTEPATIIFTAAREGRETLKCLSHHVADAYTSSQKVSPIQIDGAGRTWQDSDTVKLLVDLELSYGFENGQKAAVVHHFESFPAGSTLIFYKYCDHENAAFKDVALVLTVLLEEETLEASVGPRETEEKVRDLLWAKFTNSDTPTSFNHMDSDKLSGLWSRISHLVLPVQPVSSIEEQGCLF
Structure (SMILES),composite z-score [1],z-score [2],z-score [3],z-score [4],composite z-score [5],z-score [6],composite z-score [7],composite z-score [8],composite z-score [9],composite z-score [10]
COc1cc2c(cc1OC)CN(C(=O)[C@@H]1[C@H]3C(=O)O[C@H](c4ccccc4)[C@H](c4ccccc4)N3[C@H](c3ccc(O)cc3)[C@@]13C(=O)Nc1ccc(C#CC4=CCCCC4)cc13)CC2,1.55,1.63 (inactive),-0.921 (inactive),1.88 (inactive),2.44,2.11 (inactive),-0.0753,0.82,1.08,0.0324
C=CC[C@H](OC(=O)Nc1ccc(SC)cc1)c1ccc(O)c(F)c1,-0.487,-22.7 (active),-19.7 (active),-1.19 (inactive),1.04,0.622 (inactive),-0.106,-0.176,0.223,-0.14
O=C(CS)NCCCCCCNC(=O)[C@H]1C[C@H]2C(=O)NCC(=O)N2[C@H]1c1cccc(OCCO)c1,0.863,-0.573 (inactive),-0.372 (inactive),0.585 (inactive),2.47,1.25 (inactive),0.0657,0.6,0.471,-0.0612
Cc1ccc(S(=O)(=O)N2[C@@H](c3ccccc3)C(C(=O)O)=CC[C@H]2c2ccc(F)cc2)cc1,1.26,-0.485 (inactive),0.364 (inactive),0.311 (inactive),4.08,-0.0865 (inactive),-0.0803,-0.0184,0.76,-0.241
C=C(COC)C(=O)CC[C@H](OC(C)=O)c1ccccc1OCCO,1.39,0.556 (inactive),-2.58 (inactive),-0.401 (inactive),-0.323,1.32 (inactive),-0.166,0.985,0.367,-0.262
CC[C@@H]1C=C(C(=O)O)[C@H](c2cccc(Cl)c2)N1S(=O)(=O)c1ccc(C)cc1,0.877,-0.848 (inactive),-0.874 (inactive),-0.177 (inactive),3.5,-0.944 (inactive),0.0595,-0.791,-0.118,-0.128
C=C(C(=O)CC[C@H](OC(=O)c1ccccc1-c1ccccc1C(=O)O)c1ccc(OCCO)cc1)C(C)C,1.51,-1.2 (inactive),-0.788 (inactive),-1.28 (inactive),3.04,0.438 (inactive),-0.135,0.779,0.241,0.0675
CCCC1(C(=O)OC)C=C2C(=C(C(C)C)C(=O)C2C)CN1 (stereo not given),-1.32,0.128 (inactive),0.0695 (inactive),0.767 (inactive),0.268,-1.24 (inactive),0.115,-0.797,-0.493,-0.146
[N-]=[N+]=NCc1ccccc1[C@H]1OC(c2ccc(OCCCO)cc2)=N[C@@]1(Cc1ccccc1N=[N+]=[N-])C(=O)N1CCOCC1,1.58,-0.8 (inactive),1.23 (inactive),4.53 (inactive),3.36,0.175 (inactive),-0.0133,0.123,1.11,-0.0031
C=C(C(=O)CC[C@@H](OC(=O)c1ccccc1-c1ccccc1C(=O)O)c1ccc(OCCO)cc1)C(C)C,1.55,-0.694 (inactive),-1.26 (inactive),-1.3 (inactive),1.25,0.416 (inactive),0.0028,1.35,1.15,-0.0755
COC(=O)C(CC#Cc1ccc2c(c1)[C@]1(C(=O)N2)[C@H](C(=O)N2CCN(c3ncccn3)CC2)[C@H]2C(=O)O[C@H](c3ccccc3)[C@H](c3ccccc3)N2[C@@H]1c1ccc(O)cc1)C(=O)OC,1.53,1.04 (inactive),1.1 (inactive),0.183 (inactive),3.25,-0.333 (inactive),0.759,1.73,1.01,1.05
O=C1O[C@H](c2ccccc2)[C@H](c2ccccc2)N2[C@H]1[C@@H](C(=O)O)[C@]1(C(=O)Nc3ccccc31)[C@H]2c1ccc(OCCO)cc1,1.53,-0.0404 (inactive),0.414 (inactive),-0.303 (inactive),3.27,1.36 (inactive),-0.065,0.286,0.33,-0.177
NCCCCCCNC(=O)[C@@H]1C[C@@H]2C(=O)NCC(=O)N2[C@@H]1c1cccc(OCCO)c1,1.37,-0.205 (inactive),-0.542 (inactive),-0.138 (inactive),2.11,1.04 (inactive),0.0997,1.12,0.783,0.0988
CO[C@H]1O[C@H](CO)[C@@H](OC(=O)CCc2ccccc2)[C@@H]2OC(=O)[C@@H](Cc3ccc4ccccc4c3)C/C=C/C[C@H](Cc3ccc4ccccc4c3)C(=O)O[C@@H]12,0.505,-2.4 (inactive),-2.22 (inactive),11.7 (active),0.784,0.149 (inactive),-0.138,-0.701,-1.26,-0.206
[N-]=[N+]=NCc1ccccc1[C@H]1OC(c2ccc(OCCCO)cc2)=N[C@@]1(CCS(=O)(=O)c1ccccc1)C(=O)O,0.0361,-0.791 (inactive),-0.155 (inactive),-0.814 (inactive),3.11,0.32 (inactive),0.021,-0.482,0.253,-0.067
C=C(COC)/C(=C/C[C@@H](OC(=O)c1ccncc1)c1ccccc1OCCO)c1cnc2ccccc2c1,1.54,-0.564 (inactive),-1.61 (inactive),0.698 (inactive),2.03,1.1 (inactive),-0.0304,1.95,1.02,0.0533
[N-]=[N+]=NCc1ccccc1C[C@@]1(C(=O)NCCN2CCOCC2)N=C(c2ccc(OCCCO)cc2)O[C@@H]1c1ccccc1,1.37,-0.941 (inactive),-3.76 (inactive),15.8 (active),2.96,-0.304 (inactive),-0.0073,0.565,0.65,-0.0128
COc1ccc(NN2C(C(O)c3ccccc3)C=CC3C(=O)N(C4CCCCC4)C(=O)C32)cc1 (stereo not given),1.56,-0.0673 (inactive),0.991 (inactive),1.34 (inactive),3.34,0.0456 (inactive),0.107,1.08,1.06,0.0953
CCOC(=O)C[C@H]1[C@H](OC(=O)c2ccc(-c3ccccc3)cc2)[C@@H](NC(=O)c2ccc(-c3ccccc3)cc2)c2cc(OCCCO)ccc2N1C(=O)c1ccccc1,1.26,0.495 (inactive),0.785 (inactive),1.3 (inactive),1.69,-0.783 (inactive),-0.275,0.253,1.07,-0.183
O=C1C2C=CC(C(O)C3CC=CCC3)N(Nc3ccc([N+](=O)[O-])cc3)C2C(=O)N1c1ccccc1 (stereo not given),1.41,-1.09 (inactive),0.531 (inactive),2.22 (inactive),3.22,0.0043 (inactive),0.486,0.7,1.06,0.298
COC(=O)[C@]1(Cc2ccccc2CN=[N+]=[N-])N=C(c2ccc(OCCCO)cc2)O[C@@H]1c1ccccc1N=[N+]=[N-],0.907,-0.267 (inactive),-1.58 (inactive),36.1 (active),1.22,1.08 (inactive),0.0269,0.398,-0.122,-0.297
CN1C(=O)C2C=CC(C(O)COCc3ccccc3)N(Nc3ccc([N+](=O)[O-])cc3[N+](=O)[O-])C2C1=O (stereo not given),0.332,0.629 (inactive),-1.58 (inactive),0.308 (inactive),1.78,-0.278 (inactive),0.229,-0.39,-0.282,-0.146
C=C(CCCC)C(=O)CC[C@@H](OC(C)=O)c1ccc(OCCO)cc1,1.01,-1.58 (inactive),-2.48 (inactive),-0.679 (inactive),0.742,0.44 (inactive),-0.178,1.53,1.13,-0.216
COCCOC(=O)N1C(=O)[C@@]2(c3cc(C#CCNC(N)=O)ccc31)[C@H](C(N)=O)[C@H]1C(=O)O[C@H](c3ccccc3)[C@H](c3ccccc3)N1[C@@H]2c1ccc(O)cc1,0.46,0.898 (inactive),-0.173 (inactive),0.449 (inactive),0.634,1.19 (inactive),0.0362,0.173,-0.564,-0.0828
CCCCN1CC=CC23O[C@@H]4/C=C\CCC(C)OC(=O)C4[C@H]2C(=O)N(CCO)[C@@H]3C1=O (stereo not given in full),-0.314,-1.64 (inactive),-1.02 (inactive),-1.2 (inactive),3.4,2.26 (inactive),0.0469,-0.19,-0.342,-0.157
O=C1O[C@@H](c2ccccc2)[C@@H](c2ccccc2)N2[C@@H](c3ccccc3OCCO)[C@]3(C(=O)Nc4ccc(C#CC5(O)CCCCCC5)cc43)[C@@H](C(=O)N3CCCCCCC3)[C@H]12,1.53,0.834 (inactive),-0.51 (inactive),2.57 (inactive),5.07,1.23 (inactive),1.95,2.46,1,1.52
COC(=O)[C@@]1(Cc2ccccc2)[C@H]2c3cc(C(=O)N(C)C)n(CCF)c3C[C@H]2CN1C(=O)c1ccccc1,0.479,0.176 (inactive),1.18 (inactive),0.678 (inactive),2.21,-0.0418 (inactive),0.534,-0.669,0.782,0.21
COC(=O)C(CC#Cc1ccc2c(c1)[C@]1(C(=O)N2)[C@H](c2ccccc2OCCO)N2[C@H](c3ccccc3)[C@H](c3ccccc3)OC(=O)[C@H]2[C@@H]1C(=O)N1CCN(c2ncccn2)CC1)C(=O)OC,1.51,2.61 (inactive),1.28 (inactive),6.83 (inactive),2.15,0.173 (inactive),-0.107,1.71,1.09,-0.0982
